Screening data as filed in PubChem.
JMJD2A Tudor inh: JMJD2A Tudor domain (human) inhibition. AlphaScreen JMJD2A-Tudor / H3K4me3 peptide binding. Potency, µM (top dose mostly 114 µM), without a hit: at the highest dose activity change, negative = inhibition, most hits filed as inhibitors. hit rate 4.4% among 390,000. AID 504339; further: potency means the concentration at half of the fitted maximal effect; on the % scale 0 is the no-effect control and ±100 the full control effect; nearly all actives have a fitted effect of over 50% in size
PLK1 PBD block: PLK1 (human) polo-box domain binding inhibition; P53350; Plk1 PBD binding of FITC phosphopeptide, fluorescence polarization; Potency, µM, for the others: max response, negative = inhibition, usual class: inhibitors; hit rate 2.8% among 360,000; further: potency means the concentration at half of the fitted maximal effect; series mostly up to about 57 µM; on the % scale 0 is the no-effect control and ±100 the full control effect; nearly all actives have a fitted effect of over 65% in size
G9a block: blocks human histone lysine methyltransferase G9a | G9a H3K9 monomethylation, AlphaScreen, 2 h | Potency, µM (top dose mostly 102 µM), for inactives: at the top dose activity, negative = inhibition, most hits filed as inhibitors | hit rate 8.8% among 350,000 | AID 504332; further: potency means the concentration at half of the fitted maximal effect; on the % scale 0 is the no-effect control and ±100 the full control effect; nearly all actives have a fitted effect of over 75% in size
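Step 1: enzyme (final 20 nM) with compound, 15 min RT. Step 2: substrate peptide 500 nM and SAM 20 uM, 2 h RT. Step 3: anti-H3K9me1 antibody and AlphaScreen beads, 10 min, then plate read.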
PI5P4K alpha inh: blocks human PI5P4K alpha kinase activity | P48426 | PI5P4Kalpha enzyme, ADP-Glo luminescence, 60 min; hits give low values | max response, % | hit rate 1.2% among 330,000; active means max response of -50% or lower; inconclusive means between -30% and -50%; inactive means -30% or higher; further: value at the top dose of about 77 µM; on the % scale 0 is the no-effect control and ±100 the full control effect
Target sequence (P48426 whole entry, looked up): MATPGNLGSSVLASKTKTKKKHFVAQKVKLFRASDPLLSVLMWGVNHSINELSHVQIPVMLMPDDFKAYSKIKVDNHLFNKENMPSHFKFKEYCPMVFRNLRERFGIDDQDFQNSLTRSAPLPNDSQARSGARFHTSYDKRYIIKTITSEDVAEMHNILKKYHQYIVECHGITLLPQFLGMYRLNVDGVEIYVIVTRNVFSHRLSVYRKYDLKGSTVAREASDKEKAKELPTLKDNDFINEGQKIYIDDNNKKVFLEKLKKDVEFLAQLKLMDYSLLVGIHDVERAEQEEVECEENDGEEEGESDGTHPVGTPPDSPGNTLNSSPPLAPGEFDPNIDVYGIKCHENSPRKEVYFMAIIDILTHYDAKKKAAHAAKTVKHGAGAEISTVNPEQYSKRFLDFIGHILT
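ADP-Glo luminescence end-point read after a 60 min room-temperature kinase reaction of PI5P4Kalpha plus substrate, initiated with ATP at 5 microM final. Buffer: 0.038 M HEPES pH 7.4, EGTA, 0.1% CHAPS, 5% DMSO.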
HP1b binding inh: inhibitors of HP1-beta chromodomain binding to methylated histone tails | AlphaScreen HP1-beta / biotin-H3K9me3 peptide binding | hit rate 0.56% among 390,000 | Potency, µM (titrated, usually from 114 µM), for the others: at the highest dose activity change, negative = inhibition, most hits filed as inhibitors; further: potency means the concentration at half of the fitted maximal effect; nearly all actives have a fitted effect of over 70% in size
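Compound inhibition of the preformed complex between 50 nM HP1-beta and 50 nM biotinylated H3K9me3 peptide was read by AlphaScreen. Buffer was PBS pH 7.4 with 0.01% Tween-20. Incubations ran 30 min at room temperature, with 10 ug/mL donor/acceptor beads.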
BAZ2B inh: BAZ2B (human) inhibition | Q9UIF8 | AlphaScreen BAZ2B-H3K14Ac peptide displacement | Potency, µM (titrated, usually from 114 µM), without a hit: at the highest dose activity change, negative = inhibition, usual class: inhibitors | hit rate 4.4% among 360,000 | AID 504333; further: potency means the concentration at half of the fitted maximal effect; on the % scale 0 is the no-effect control and ±100 the full control effect; nearly all actives have a fitted effect of over 60% in size
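AlphaScreen displacement of biotin-H3(5-23)K14Ac peptide (50 nM final) from BAZ2B (50 nM final) in PBS pH 7.4, 0.01% Tween-20; complex preformed 30 min RT, then compounds (top 110 uM) 30 min RT, beads 20 min dark.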
* = called active by the depositor; ? = inconclusive; / = no result shown; [ ] = another dose, or the depositor's remark. An excerpt weighted towards active compounds, which were near 12% of everything screened. Unless noted, the call rests on the fitted dose curve; in most records, active means well fitted curve in the direction sought with a large enough effect; inconclusive means small, poorly fitted or top-dose-only effect, or another doubt; inactive means no such curve, though single readings can be large; an effect the other way counts as inactive or inconclusive.

SMILES | JMJD2A Tudor inh | PLK1 PBD block | G9a block | PI5P4K alpha inh | HP1b binding inh | BAZ2B inh
COC(=O)CC1=NN(c2ccccc2)C(=O)/C1=C\c1ccc(OC)cc1 | -30% | 2.7µM* | 20µM* | -5 | -10% | ?
COc1ccc(C)cc1NC(=O)CN1C(=O)CCc2cc(S(=O)(=O)N3CCOCC3)ccc21 | ? | / | 0%[59 µM] | / | 36% | ?
Cc1ccccc1NC(=S)/C(=C(\[O-])c1cc(C)n(Cc2ccccc2Cl)c1C)[n+]1ccccc1 | 35µM* | ? | 50µM* | -12 | ? | 40µM*
CCCS(=O)(=O)NCCc1sc2nc(-c3ccc(Cl)cc3)nn2c1C | -2% | / | 21%[59 µM] | / | 24% | -12%
COc1cc(-c2nnc(SCC(=O)NC(C)C)o2)cc(OC)c1OC | 0% | / | -23%[59 µM] | / | 34% | -13%
Cc1cc(Cn2nnnc2-c2ccncc2)cc(C)c1O | -6% | 38µM* | 35µM* | 4 | 47% | -11%
Cc1ncc(CO)c2c1Oc1nc(-c3ccccc3)nc(SCC(=O)N3CCOCC3)c1C2 | -36% | -21% | 32µM* | -5 | 19% | -31%
CCOC(=O)C1(C)NC(c2cccs2)C2C(=O)N(c3ccc(OC)cc3)C(=O)C21 (configuration not stated) | 10µM* | 3.4µM* | 4% | ? | 3% | 2%
O=c1oc2ccccc2n1CCn1c2ccccc2c2nc3ccccc3nc21 | -19% | -7% | 20µM* | -5 | 51% | 0%
NC(=O)CC[C@H](NC(=O)c1ccc(F)cc1)C(=O)OCC(=O)NCc1ccc2c(c1)OCO2 | -6% | 4% | / | -1 | 36% | /
NCCN1CCN(S(=O)(=O)c2ccc([N+](=O)[O-])cc2)C=C1c1ccc(Cl)cc1 | ? | -8% | 2%[0.501 µM] | 6 | -12% | 56µM*
COCCN=c1scc(-c2cc(OC)ccc2OC)n1/N=C/c1c[nH]c2ccccc12 | 40µM* | 4% | 10µM* | 29 | ? | 11µM*
O=C1C2C3C=CC(CC3)C2S(=O)(=O)C2C3C=CC(CC3)C12 (configuration not stated) | / | -2% | / | -2 | / | /
Cc1cc(C(=O)C(C)Sc2cccc[n+]2[O-])c(C)n1-c1ccc(Cl)cc1 (configuration not stated) | -33% | ? | 40µM* | -10 | -14% | -37%
Fc1ccc(OCCCn2ccnc2)cc1 | 45µM* | 4% | 40µM* | 1 | ? | ?
COc1ccc(-c2[nH]c(-c3cccc(OC)c3)nc2SCC(=O)NCc2ccco2)cc1 | ? | -5% | 18µM* | 4 | -15% | ?
CCNS(=O)(=O)c1ccc(CCC(=O)N2CCN(c3ccccc3F)CC2)cc1 | -5% | 5% | / | 2 | 40% | 4%
COc1ccc(C=CC(=O)c2ccc(OC)c(OC)c2O)cc1OC | 50µM* | -9% | / | -1 | ? | /
C=CCn1c(SCC(=O)c2ccc(NS(=O)(=O)c3ccccc3)cc2)nnc1-c1cccs1 | 32µM* | -26% | ? | / | -1% | -8%
COc1ccc(N(C(C)C(=O)N2CCCC2)S(C)(=O)=O)cc1 (configuration not stated) | -11% | -4% | 17%[0.501 µM] | 1 | 17% | 5%
CN(C)c1ccc(N/C=C/C(=O)c2ccc(F)cc2)cc1 | ? | 9% | 2.5µM* | / | -1% | ?
COc1ccc(CS(=O)(=O)/C(Cl)=C(/Cl)C(=O)Nc2ccc(OC)nc2)cc1 | -21% | ? | 45µM* | -7 | 27% | -7%
COc1ccc(OC)c([C@@H]2Nc3ccc(C(=O)O)cc3[C@@H]3C=CC[C@@H]32)c1 | ? | / | ? | / | 0% | -25%
O=S(=O)(Nc1cccc2cccnc12)c1ccccc1O | 32µM* | / | / | / | / | /
CCCCOc1ccc(N(CC(=O)NCc2ccccc2)C(=O)c2csnn2)cc1 | -3% | -1% | 1% | 15 | 24% | -6%
CC1CCCCN1S(=O)(=O)c1cccc2nonc12 (configuration not stated) | -19% | 1% | 4% | 0 | 19% | -19%
